Out of some 330,000 compounds screened, about 560 (0.17%) were called active. A call without a number means that no potency is given here. Roughly 1% stayed inconclusive and do not appear here. The call rests on the fitted dose curve; in most records, active means well fitted inhibition curve with a large enough effect; inconclusive means small, poorly fitted or top-dose-only effect, or effect the other way; inactive means flat fitted curve, though single readings scatter. The full list was thinned out, with actives kept by preference.
The compounds below were run against ATP-dependent 6-phosphofructokinase (Trypanosoma brucei brucei) (UniProt O15648) (assay: qHTS Assay to Find Inhibitors of T. brucei phosphofructokinase). Conditions: T. brucei PFK, ADP-Glo luminescence; series mostly up to 57.5 µM.
Chain of ATP-dependent 6-phosphofructokinase (Trypanosoma brucei brucei) (O15648 whole entry, looked up): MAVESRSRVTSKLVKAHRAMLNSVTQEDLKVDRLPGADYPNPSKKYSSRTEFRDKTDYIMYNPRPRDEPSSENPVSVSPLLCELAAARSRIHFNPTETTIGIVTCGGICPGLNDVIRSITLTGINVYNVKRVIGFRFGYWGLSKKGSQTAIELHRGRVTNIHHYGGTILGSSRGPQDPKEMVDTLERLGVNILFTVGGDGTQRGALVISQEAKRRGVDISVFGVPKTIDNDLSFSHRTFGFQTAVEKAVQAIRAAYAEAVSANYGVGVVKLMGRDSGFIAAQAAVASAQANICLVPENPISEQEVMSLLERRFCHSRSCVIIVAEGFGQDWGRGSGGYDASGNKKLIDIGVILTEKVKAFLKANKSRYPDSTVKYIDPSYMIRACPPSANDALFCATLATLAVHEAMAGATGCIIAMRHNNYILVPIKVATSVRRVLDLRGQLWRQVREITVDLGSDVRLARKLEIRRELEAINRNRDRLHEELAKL
Source text: NIH Molecular Libraries Probe Production Network [MLPCN] NIH Chemical Genomics Center [NCGC] Grant: 1 R03 MH092153-01 PI Name: Malcolm Walkinshaw, University of Edinburgh NCGC Assay Overview: Various species of the protozoan family Trypanosomatidae are responsible for a range of serious human diseases in tropical and subtropical areas of the world. […] Many of the disorders caused by trypanosomatids are fatal if left untreated, but most currently used drugs are inefficient and toxic. […] Oxidative metabolism involving the mitochondrial tricarboxylic acid cycle and oxidative phosphorylation are repressed in these parasites, and recent RNA interference (RNAi) experiments have shown that even partial depletion of certain individual glycolytic enzymes can lead to the death of cultured parasites. One such glycolytic enzyme, phosphofructokinase (PFK), catalyzes the formation of fructose-1,6-bisphosphate (F1,6BP) and ADP from fructose-6-phosphate (F6P) and ATP, and in many metabolic circumstances makes an important contribution to the control of flux through the glycolytic pathway. As a specific glycolytic target, PFK is particularly attractive as it catalyzes the first irreversible step in glycolysis, and structural and kinetic studies have shown very substantial and essential differences from corresponding host enzymes, allowing for the discovery of parasite-selective inhibitors. The goal of this screen is to find small-molecule inhibitors of T. brucei PFK using a biochemical assay that measures PFK activity as a function of ADP production. A luminescence-based assay for T. brucei PFK activity has been developed which uses luciferase to detect production of ADP. Traditional luciferase-based nucleotide detection reagents rely on ATP production as a direct substrate for the luciferase reaction; however, PFK catalyzes the transfer of a phosphate from ATP to F6P, resulting in the net depletion of ATP. To directly measure the ADP product of the PFK reaction, we used the ADP-Glo detection kit (Promega), which utilizes two separate reactions to 1) deplete all remaining uncatalyzed ATP and 2) convert all remaining ADP to ATP, which is then detected through a traditional luciferase-coupled reaction. Compounds were screened as a concentration-titration series that ranged from 57 uM to 0.7 nM.
NCGC Assay Protocol Summary: NCGC Assay Protocol Summary: Substrate buffer was dispensed into white, solid 1536-well plates at 3uL/well in 0.1M triethanolamine (TEA) buffer, pH 8.0, containing final concentrations of 5 mM MgCl2, 0.01% Tween20, 0.5 mM fructose-6-phosphate (F6P) and 0.1mM ATP. Then, 23 nL of compounds or DMSO were delivered to each well using a pin tool. One uL T. brucei PFK (0.1M TEA, 0.01% Tween20, 0.1% bovine serum albumin (BSA) and 1.25nM PFK, final concentrations) was then dispensed, and plates were incubated at room temperature for 45 min. The luminescent detection reagent, ADP-Glo (Promega), was then added in two steps: the first reagent, ADP-Glo (which converts remaining uncatalyzed ATP), was added at 2.5uL/well and incubated for ten minutes at room temperature, and the second component, Kinase Detection reagent (which converts ADP to ATP as a substrate for luciferase-based luminescence), was added immediately after at 5uL/well, followed by one final ten minute room temperature incubation. The plates were measured on a ViewLux plate reader for luminescent signal using a clear filter with a one second exposure. The %Activity was determined from the corrected luminescence values. As no specific T. brucei PFK inhibitors have been identified in the literature, 1x (1.25nM) and 0x PFK enzyme controls (untreated) were included to normalize %Activity of identified inhibitors; 0x enzyme values corresponded to 100%Activity (full inhibition), while 1x PFK enzyme values were used to normalize 0%Activity (no inhibition). Concentration-response curves were fitted to the signals arising from the resulting luminescence. […]
Further: nearly all actives have a fitted effect of over 60% in size.
Potency means the concentration at half of the fitted maximal effect.

| Compound | Potency |
| --- | --- |
| CCOP(=S)(OCC)C(O)CCCCCn1c(=O)c(F)cn(C2CCCO2)c1=O (stereo not given) | inactive |
| Cn1nnnc1NCc1ccc(Cl)c(Cl)c1 | 10.7 µM (active) |
| O=C(Cc1ccc([N+](=O)[O-])cc1)N/N=C/c1ccco1 | 19 µM (active) |
| CCCCCCN=C(CC)c1c(O)n(CCCC)c(=O)[nH]c1=O | inactive |
| CC(Cc1cccs1)NCc1ccc(Cl)cc1 (stereo not given) | inactive |
| O=C1/C(=C\c2ccc3c(c2)OCO3)N2CCC1CC2 | inactive |
| COc1ccc(CCn2c(O)c(C=NCCCn3ccnc3)c(=O)[nH]c2=O)cc1OC | inactive |
| OC(Cn1c2ccccc2c2ccccc21)C[n+]1ccccc1 (stereo not given) | inactive |
| CCOC(=O)C1SC2(C(F)(F)C(F)F)CC1(O)c1c(c(OC)c3occc3c1OC)O2 (stereo not given) | inactive |
| Cc1ccc(-n2c(-c3ccc([N+](=O)[O-])cc3)nc3ccccc3c2=O)cc1 | inactive |
